Laboratory results: PubChem BioAssay (NCI)
The panel holds about 83,000 compounds, 20% with a hit somewhere; the sample as a whole holds those more often.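 Values shown are percent growth following 48 h exposure of cells in 96-well plates to a single concentration of compound; below 10 was considered active.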 A number with no mark means an inactive call. The source made the active and inactive calls.

Tests used:
Assay in all cases: NCI-60 one-dose screen, 48 h (100 = growth as untreated, 0 = no growth, -100 = all killed)
Conditions in all cases: 10 µM unless noted
SK-MEL-2 melanoma = test system: SK-MEL-2 melanoma
EKVX NSCLC = test system: EKVX NSCLC
SN12C renal = test system: SN12C renal
UO-31 renal = test system: UO-31 renal
TK-10 renal = test system: TK-10 renal
ACHN renal = test system: ACHN renal
CAKI-1 renal = test system: CAKI-1 renal
A498 renal = test system: A498 renal
CCRF-CEM leukemia = test system: CCRF-CEM leukemia
MOLT-4 leukemia = test system: MOLT-4 leukemia
SR leukemia = test system: SR leukemia
RPMI-8226 leukemia = test system: RPMI-8226 leukemia
OVCAR-8 ovarian = test system: OVCAR-8 ovarian
OVCAR-5 ovarian = test system: OVCAR-5 ovarian
OVCAR-4 ovarian = test system: OVCAR-4 ovarian
SK-OV-3 ovarian = test system: SK-OV-3 ovarian
IGROV1 ovarian = test system: IGROV1 ovarian
OVCAR-3 ovarian = test system: OVCAR-3 ovarian
HS 578T breast = test system: HS 578T breast
NCI/ADR-RES ovarian = test system: NCI/ADR-RES ovarian

| Compound | growth (SK-MEL-2 melanoma) | growth (EKVX NSCLC) | growth (SN12C renal) | growth (UO-31 renal) | growth (TK-10 renal) | growth (ACHN renal) | growth (CAKI-1 renal) | growth (A498 renal) | growth (CCRF-CEM leukemia) | growth (MOLT-4 leukemia) | growth (SR leukemia) | growth (RPMI-8226 leukemia) | growth (OVCAR-8 ovarian) | growth (OVCAR-5 ovarian) | growth (OVCAR-4 ovarian) | growth (SK-OV-3 ovarian) | growth (IGROV1 ovarian) | growth (OVCAR-3 ovarian) | growth (HS 578T breast) | growth (NCI/ADR-RES ovarian) |
| --- | --- | --- | --- | --- | --- | --- | --- | --- | --- | --- | --- | --- | --- | --- | --- | --- | --- | --- | --- | --- |
| C=CC(=O)OC1CCC(C(C)(C)CC)CC1 (stereo not drawn) | 108% | 117% | 103% | 83.9% | 101% | 110% | 115% | 87.2% | 106% | 107% | 98.9% | 103% | 107% | 103% | 105% | 111% | 117% | 109% | 101% | 105% |
| CC1(C)CC(=O)C=C(N)C1 | 98.4% | 60.3% | 99.3% | 85.7% | 99.2% | 107% | 85.1% | 85.1% | 124% | 59.5% | 108% | 178% | 97.1% | 89.3% | 91.7% | 145% | 101% | 106% | 77.9% | 83.4% |
| CCOP(=O)(OCC)/C(=C\N1C(=O)CC(=O)NC1=S)C(=O)OC | 118% | 98.9% | 101% | 90% | 112% | 99.5% | 97.4% | 87.7% | 103% | 100% | 96.7% | 101% | 97.6% | 98.7% | 94.3% | 104% | 103% | 114% | 98.4% | 104% |
| CCNc1ncnc2[nH]ncc12 | 101% | 88.6% | 96.9% | 99.7% | 102% | 98.2% | 93% | 96.9% | 30.1% | 134% | 143% | 73.9% | 72.3% | 104% | 108% | 109% | 124% | 112% | 109% | 105% |
| OCC(O)COc1ccc(Cl)cc1Cl (stereo not drawn) | 97.4% | 96.5% | 95% | 89.4% | 101% | 93.2% | 96% | 99% | 119% | 99.2% | 101% | 102% | 92.4% | 101% | 101% | 91.7% | 101% | 110% | 102% | 110% |
| Cc1c(Cl)cccc1N=C=S | 99.5% | 89.1% | 99.9% | 81.1% | 106% | 99.3% | 88.8% | 117% | 94.6% | 109% | 108% | 86.3% | 95.6% | 93.1% | 87.4% | 104% | 108% | 102% | 109% | 89.3% |
| COc1ccc(/C=C\C(=O)/C=C/c2ccc(OC)cc2)cc1 | 123% | 93.2% | 90.3% | 69.1% | 116% | 95.5% | 87.5% | 174% | 37.4% | 68.2% | 17.7% | -20% (active) | 101% | 107% | 88.6% | 104% | 92.3% | 85.1% |  | 99.2% |
| O=C(O)CSCC(=O)Nc1cc(C(F)(F)F)ccc1Cl | 111% | 105% | 102% | 84.4% | 110% | 106% | 89.4% | 139% | 101% | 109% | 96.1% | 106% | 107% | 104% | 119% | 109% |  | 113% | 101% | 117% |
| O=C1NC(=O)/C(=C\c2ccncc2)N1 | 104% | 95.5% | 95.9% | 95.5% | 105% | 97.9% | 100% | 94.1% | 105% | 111% | 92.2% | 103% | 103% | 98.3% | 98.6% | 99.2% | 109% | 94.3% | 95% | 103% |
| O=C1C=CC(=O)C2=C1CCCC2 | 110% | 69.1% | 98.7% | 70.9% | 132% | 90% | 79% | 132% | 18.8% | 31.1% | 68.1% | 72.4% | 95.1% | 108% | 88% | 89.4% | 80.5% | 89% |  | 94.8% |
| O=Cc1ccc(O)c(O)c1 | 103% | 103% | 94.9% | 84.2% | 107% | 114% | 112% | 88.4% | 57.8% | 80.5% | 82.9% | 87.5% | 95.8% | 96.2% | 97.1% |  | 88.8% | 96.3% | 133% | 93.1% |
| Cc1ccc(/C=N/NC(N)=S)s1 | 102% | 96% | 99% | 90.5% | 105% | 103% | 92% | 95.2% | 100% | 99.4% | 97.3% | 100% | 107% | 104% | 110% | 111% |  | 105% | 106% | 109% |
| N#Cc1ccc2nc[nH]c2c1 | 102% | 104% | 110% | 91.4% | 108% | -68.5% (active) | 95% | 98.7% | 115% | 109% | 106% | 108% | 104% | 108% | 109% | 109% |  | 102% | 100% | 110% |
| Nc1c(O)c(S(=O)(=O)O)c(O)c2c1C(=O)c1ccccc1C2=O | 6.13% (active) | 33.8% | 28.1% | 12.2% | 21.7% | 4.01% (active) | 13.5% | 5.41% (active) | 28% | 5.87% (active) | 13.8% | 11.5% | 27.8% | 42.8% | 26.1% | 22.9% | 19.2% | 8.87% (active) | 59.7% | 17.8% |
| CCC(=O)Oc1ccc2ccccc2c1 | 95.2% | 95.7% | 91% | 71.6% | 105% | 98.7% | 91.2% | 82.7% | 89.8% | 99% | 106% | 100% | 100% | 103% | 101% | 98.9% | 106% | 108% | 81% | 96.8% |
| O=S(=O)(O)c1cccnc1 | 136% | 93.7% | 105% | 109% | 104% | 105% | 95.2% | 101% | -41.7% (active) | 79.6% | 100% | 66.4% | 104% | 119% | 114% | 103% | 132% | 111% | 110% | 128% |
| CN1CCN(C(=S)S)CC1 | 114% | 106% | 108% | 98.4% | 111% | 105% | 99.5% | 118% | 89% | 105% | 104% | 102% | 109% | 106% | 127% | 111% | 74.4% | 115% |  | 108% |
